“And” between values parts separate entries of the source, which are not always exact repeats. Equal values may be shown once. About 79,000 compounds went through this panel and 15% of them were active in at least one assay; those are over-represented in the sample as a whole. Unmarked numbers belong to inactive results. Rule as the data show it: active = growth inhibition above about 70%; inactive = the rest.

This assay is described as follows: NCI Yeast Anticancer Drug Screen. Data for the cln2 rad14 strain (AID 165).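 Also: 0% = growth equal to vehicle treated cultures.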 The following applies: S. cerevisiae cln2 rad14 strain, at 50.0 µM, stronger effect = higher value. Summed up: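 Readout is yeast growth inhibition versus vehicle-treated controls, using a strain with cln2 and rad14 alterations exposed to compound.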
As for `CC12CCC3C(CCC4(C)CC(OC(=O)Cc5ccc(N(CCCl)CCCl)cc5)CCC34C)C1CCC2=O` (stereo not given), the growth inhibition was -1.4%. Turning to `CC(=O)OC1CCC2(C)C3CCC4(C)C(Oc5ccccc5)CCC4C3CC(Br)C2(O)C1` (stereo not given), the growth inhibition is 2.75%. The value for `O=C(O)c1ccccc1O.[Cu]` was -3.85%; that for `[C-]#[O+].[C-]#[O+].[C-]#[O+].[C-]#[O+].[C-]#[O+].[C-]#[O+].[C-]#[O+].[C-]#[O+].[C-]#[O+].[C-]#[O+].[Mn].[Mn]` was -71.6%; that for `CCN(CC)C(=O)N1CN(c2ccccc2)C2(CCN(CCCC3(c4ccc(F)cc4)OCCO3)CC2)C1=O` was 19.7%. Regarding `O=[P+](O)c1ccccc1`, the growth inhibition was 5.9% and 0.6%. As for `CCCC1CC=CCC12C(=O)NC(=O)NC2=O` (stereo not given), the figure is -6.5%; as for `OC1=C2CCCCCC2=[N+]2CCCCC2C1` (stereo not given), -1.6%; as for `O=C1NCCCCC1Cl` (stereo not given), -21%. The value for `O=NN1CCOCC1` was -15.7%; that for `[Se]c1nc(N2CCOCC2)ncc1-c1ccccc1` was 0.5%; that for `COc1ccc(/C=C/c2cc(OC)c3c(c2)OCO3)cc1O` was 0.9%. For `ClCCN(CCCl)c1ccc(CCN2CCOCC2)cc1`, the growth inhibition is 37.4%. The value for `COC(=O)C[CH2][Sn]([CH2]CC(=O)OC)([c]1ccccc1)[c]1ccccc1` was -15.7%; that for `[C-]#[O+].[C-]#[O+].[C-]#[O+].[C-]#[O+].[W].c1ccc([PH+](CC[PH+](c2ccccc2)c2ccccc2)c2ccccc2)cc1` was -8%.

Values taken from PubChem BioAssay (NCI).
